Compounds with a hit are over-represented: about 2.9% of the library has one in this group of screens.
EPAC2 antag: Validation qHTS for antagonist of cAMP-regulated guanine nucleotide exchange factor 4 (EPAC2); 16,000 compounds, 1.7% hits; EPAC2 Rap1B BODIPY-GDP exchange, fluorescence; Potency, µM (highest dose often 112 µM), most hits filed as inhibitors; Rap guanine nucleotide exchange factor 4 (Homo sapiens), Q8WZA2; also: nearly all actives have a fitted effect of over 40% in size
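Normalized against a 6.5 mM cAMP agonist control, compounds were tested on 100 nM EPAC2 exchanging Rap1B-bound BODIPY-GDP (250 nM) for 50 uM GDP. Fluorescence drop (ex 480, em 540 nm) was tracked at room temperature over 30 min at 5-min intervals.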
EPAC1 agonist: Validation qHTS for agonist of cAMP-regulated guanine nucleotide exchange factor 3 (EPAC1); Potency, µM, hits mostly activators; EPAC1 Rap1b BODIPY-GDP exchange, fluorescence; Rap guanine nucleotide exchange factor 3 (Homo sapiens), O95398; 16,000 compounds, 1% hits; also: nearly all actives have a fitted effect of over 70% in size
Target sequence (O95398 whole entry, looked up): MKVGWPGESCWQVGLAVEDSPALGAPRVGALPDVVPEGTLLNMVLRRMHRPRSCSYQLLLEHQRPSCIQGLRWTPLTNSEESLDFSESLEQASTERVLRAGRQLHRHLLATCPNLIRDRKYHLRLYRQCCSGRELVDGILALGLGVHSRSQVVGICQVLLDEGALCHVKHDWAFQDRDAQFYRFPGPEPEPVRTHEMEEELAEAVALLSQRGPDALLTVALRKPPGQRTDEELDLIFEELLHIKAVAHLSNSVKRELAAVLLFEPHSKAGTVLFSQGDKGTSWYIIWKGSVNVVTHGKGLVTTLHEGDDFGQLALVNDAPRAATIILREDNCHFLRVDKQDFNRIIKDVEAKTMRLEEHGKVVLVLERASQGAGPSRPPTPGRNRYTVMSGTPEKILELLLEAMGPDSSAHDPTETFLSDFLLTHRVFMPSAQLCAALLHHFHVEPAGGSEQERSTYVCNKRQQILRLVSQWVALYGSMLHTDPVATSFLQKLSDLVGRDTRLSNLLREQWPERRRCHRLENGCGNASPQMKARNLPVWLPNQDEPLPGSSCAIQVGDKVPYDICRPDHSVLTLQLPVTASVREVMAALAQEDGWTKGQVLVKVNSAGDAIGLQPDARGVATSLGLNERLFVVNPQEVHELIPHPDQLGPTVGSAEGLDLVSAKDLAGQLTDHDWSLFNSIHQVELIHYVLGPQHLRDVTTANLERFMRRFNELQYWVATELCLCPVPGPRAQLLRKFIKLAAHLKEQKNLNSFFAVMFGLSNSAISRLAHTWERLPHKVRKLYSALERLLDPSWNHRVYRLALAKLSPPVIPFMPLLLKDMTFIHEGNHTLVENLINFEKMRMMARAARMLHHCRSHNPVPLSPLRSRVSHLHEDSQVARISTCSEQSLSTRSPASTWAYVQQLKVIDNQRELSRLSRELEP
Large screens that a line does not name were inactive; ! = a repeat was not active. Calls follow the shape of the dose curve; as a rule, active = well fitted curve in the direction sought with a large enough effect; inconclusive = small, poorly fitted or top-dose-only effect, or another doubt; inactive = no such curve, though single readings can be large; an effect the other way counts as inactive or inconclusive.

CCC1OC(=O)C[C@@H](O)[C@H](C)[C@@H](O[C@@H]2O[C@H](C)C[C@H](N(C)C)[C@H]2O)[C@@H](CC=O)C[C@@H](C)C(=O)/C=C/[C@]2(C)OC2C1C (some centres undefined)	none
CCOC(=O)CCC(=O)O[C@H]1[C@H](O[C@@H]2[C@@H](C)[C@H](O[C@H]3C[C@@](C)(OC)[C@@H](O)[C@H](C)O3)[C@@H](C)C(=O)O[C@H](CC)[C@@](C)(O)[C@H](O)[C@@H](C)C(=O)[C@H](C)C[C@@]2(C)O)O[C@H](C)C[C@@H]1N(C)C	none
CNC(C)[C@@H]1CC[C@@H](N)[C@@H](O[C@H]2[C@H](O)[C@@H](O[C@H]3OC[C@](C)(O)[C@H](NC)[C@H]3O)[C@H](N)C[C@@H]2N)O1 (some centres undefined)	none
O=C(NCc1nnc2n1CCN(Cc1cc(F)cc(F)c1)CC2)c1cccc(F)c1	none
CCOc1ccc2nc3cc(N)ccc3c(N)c2c1	EPAC2 antag inconclusive
CC[C@@]1(O)C(=O)OCc2c1cc1n(c2=O)Cc2cc3c([N+](=O)[O-])cccc3nc2-1	none
c1ccc2c(N3CCCCCC3)nc(CN3CCCCC3c3nccs3)nc2c1 (centres undefined)	EPAC2 antag 20µM
O=c1c(O)cc(C2Oc3cc(O)cc(O)c3CC2O)cc2c(C3Oc4cc(O)cc(O)c4CC3O)cc(O)c(O)c12 (centres undefined)	EPAC2 antag 20µM
CC#CCC(C)[C@H](O)/C=C/[C@@H]1[C@H]2c3cccc(CCCC(=O)O)c3O[C@H]2C[C@H]1O (some centres undefined)	none
COC(=O)[C@H]1[C@H]2C[C@@H]3c4[nH]c5cc(OC)ccc5c4CCN3C[C@H]2C[C@H](OC)[C@@H]1OC	none
OCCN1CCN(CCCN2c3ccccc3Sc3ccc(Cl)cc32)CC1	EPAC2 antag 35.5µM!
Cc1ccc(SC[C@H](Cc2ccccc2)N2CC[C@@H](C)CCC2=O)cc1	EPAC2 antag inconclusive
CC(C)(O)C#Cc1ccc(C(=O)NCCN2Cc3ccccc3OC(c3ccccc3F)C2)o1 (centres undefined)	EPAC2 antag inconclusive
COc1ccc(Nc2ncc3nc(-c4cccs4)c(=O)n(Cc4cccc(OC)c4)c3n2)cc1	EPAC1 agonist inconclusive
O=C(NCCc1ccccn1)c1cnn(-c2ncc3c(n2)-c2ccccc2CC3)c1C1CC1	none
COc1ccc(C[C@@H](C)NC[C@H](O)c2ccc(O)c(NC=O)c2)cc1	none
CCCCC(CC)CN=C(N)NC(N)=NCCCCCCN=C(N)NC(N)=NCC(CC)CCCC (centres undefined)	EPAC2 antag 56.2µM
Cc1ccc(O)c(N=Nc2ccccc2)n1	EPAC2 antag 56.2µM!
COC(=O)C1CCCCN1Cc1ccc2c(c1)CN(Cc1cnn(-c3ccccc3)c1)CCO2 (centres undefined)	none
Nc1ncnc2c1ncn2[C@@H]1O[C@H](COP(=O)(O)OP(=O)(O)OP(=O)(O)OP(=O)(O)OC[C@@H]2O[C@H](n3cnc4c(N)ncnc43)[C@@H](O)[C@H]2O)[C@@H](O)[C@H]1O	none
CC(C)(C)NC(=O)[C@H]1CC[C@H]2[C@@H]3CC=C4C=C(C(=O)O)CC[C@]4(C)[C@H]3CC[C@]12C	none
COCCn1c(=O)c(CCc2ccccc2)nc2cnc(Nc3ccccc3)nc21	none
O=C1CCN(Cc2ccccc2)CCN1[C@H](COc1ccccc1)Cc1ccccc1	EPAC2 antag 79.4µM
COc1cc(-c2ccc(N=Nc3ccc4c(S(=O)(=O)O)cc(S(=O)(=O)O)c(N)c4c3O)c(OC)c2)ccc1N=Nc1ccc2c(S(=O)(=O)O)cc(S(=O)(=O)O)c(N)c2c1O	EPAC2 antag 28.2µM!
C#CCN(Cc1nc(N2CCOCC2)c2ccc(Cl)cc2n1)Cc1ccco1	EPAC2 antag 50.1µM
Cc1cc2nc3c(=O)[nH]c(=O)nc-3n(C[C@H](O)[C@H](O)[C@H](O)COP(=O)(O)OP(=O)(O)OC[C@H]3O[C@@H](n4cnc5c(N)ncnc54)[C@H](O)[C@@H]3O)c2cc1C	EPAC1 agonist 112µM
CC(=O)Oc1ccc2c(c1)CC[C@@H]1[C@@H]2CC[C@]2(C)[C@@H](O)CC[C@@H]12	EPAC1 agonist 28.2µM
CCCN1CCC(=O)N([C@H](COc2ccccc2)Cc2ccccc2)CC1	none
CC(=O)Oc1ccc2c(c1)CCC1C2CC[C@]2(C)C(OC(C)=O)CCC12 (some centres undefined)	EPAC1 agonist inconclusive
COCCn1c(=O)c(-c2cc(F)cc(F)c2)nc2cnc(Nc3cccc(OC)c3)nc21	EPAC1 agonist 89.1µM
CN(C)c1ccc(/C=C/c2ccnc3ccc4ccccc4c23)cc1	EPAC2 antag inconclusive
O=C(CCN1CCN(CCO)CC1)N1c2ccccc2Sc2ccc(C(F)(F)F)cc21	none
CC(=O)OCC(=O)[C@@]1(O)CC[C@H]2[C@@H]3CCC4=CC(=O)CC[C@]4(C)C3=CC[C@@]21C	none
